Assay results: PubChem BioAssay (EPA / NIEHS)
Calls of active or inactive are those of the source. The calls were made as follows: active = hit-call score of the fitted dose curve at least 0.9, where 1 is the maximum; inactive = score below 0.9.

Assay: ATG_Sox_CIS: Attagene CIS-FACTORIAL HepG2 Assay for human SRY-box transcription factor (SOX) (AID 2282960)
Details: HepG2 Attagene cis-factorial SOX reporter, mRNA; actives raise or lower the signal
Protocol: ATG_CIS is a cell-based, multiplexed-readout assay that uses HepG2, a human liver cell line, with measurements taken at 24 hours after chemical dosing in a 24-well plate.ATG_Sox_CIS is one of 52 assay component(s) measured or calculated from the ATG_CIS assay. It is designed to make measurements of mRNA induction, a form of inducible reporter, as detected with fluorescence intensity signals by Reverse transcription polymerase chain reaction (RT-PCR) and Capillary electrophoresis technology.Data from the assay component ATG_Sox_CIS was analyzed into 1 assay endpoint. This assay endpoint, ATG_Sox_CIS, was analyzed with bidirectional fitting relative to DMSO as the negative control and baseline of activity. Using a type of inducible reporter, measures of mRNA for gain or loss-of-signal activity can be used to understand the reporter gene at the transcription factor-level as they relate to the gene SOX1. Furthermore, this assay endpoint can be referred to as a primary readout, because this assay has produced multiple assay endpoints where this one serves a reporter gene function. To generalize the intended target to other relatable targets, this assay endpoint is annotated to the dna binding intended target family, where the subfamily is HMG box protein.
Human liver HepG2 cells are transiently transfected with multiple reporter transcription units (MRTUs) in 6-well plates using FuGene 6 reagent (Roche; 3 ml FuGene/1 mg DNA). The MRTU constructs are regulated by a cis-regulating element (promoter). […] A major difference between the CIS and TRANS system is that in CIS activities of endogenous TFs are measured, whereas the TRANS assay evaluates changes in activities of exogenous, chimeric NR-Gal4 proteins. […] At the end of 24 hour incubation, total RNA was isolated using TriZol reagent (Invitrogen). The isolated RNA is then reverse-transcribed using oligo(dT) primer and Mo-MLV reverse transcriptase (Invitrogen) with DNAse I (Ambion) treatment for 30 min. The one-tenth of the produced cDNA was amplified by PCR using Taq DNA polymerase (Invitrogen) and two reporter sequence-specific primers. The PCR products were fluorescently labeled by primer extension with 6-arboxyfluorescein (6-FAM) 5'-labeled reporter sequence-specific primer (2 min at 95 C, 20 s at 68 C and 10 min at 72 C) and these products were digested with 5U of HpaI (New England Biolabs) for 2h at 37 C. The fragments were purified using Qiaquick PCR columns (Qiagen), analyzed on an ABI 3130xL genetic analyzer (Applied Biosystems) with peak positions identified by using a set of X-rhodamine (ROX)-labeled MapMarker1000 molecular weight standards (BioVentures). The raw capillary electrophoresis data was processed using Attagraph software (Attagene).

| Structure (SMILES) | outcome | AC50 |
| --- | --- | --- |
| Nc1c(S(=O)(=O)O)cc(Br)c2c1C(=O)c1ccccc1C2=O | inactive | – |
| CCC(Cl)C(Cl)C(Cl)CC(Cl)C(Cl)C(C)Cl (stereo not given) | inactive | – |
| O=C(c1ccccc1)C(O)c1ccccc1 (stereo not given) | inactive | – |
| CN(C)CCOC(C)(c1ccccc1)c1ccccn1 (stereo not given) | inactive | – |
| COC(=O)Nc1ccc(Cl)c(Cl)c1 | inactive | – |
| CC(C)C(OC(=O)c1ccccc1)C(C)(C)COC(=O)c1ccccc1 (stereo not given) | inactive | – |
| CC(C)C[C@H](NC(=O)OCC1c2ccccc2-c2ccccc21)C(=O)O | inactive | – |
| Cc1ccc(-c2ccccc2)cc1 | inactive | – |
| c1ccc2[nH]cnc2c1 | inactive | – |
| CCCCCCCCCCCC(=O)OCC(O)CO (stereo not given) | inactive | – |
| CSCCC=O | inactive | – |
| CCCCCCOC(=O)C(C)C | inactive | – |
| CCCC(C)=O | inactive | – |
| CCCC(=O)OCCc1ccccc1 | inactive | – |
| CCCCOCC | inactive | – |
| CC(=O)c1ccccn1 | inactive | – |
| COCCOCCOCCO | inactive | – |
| Nc1ccc2c(O)cc(S(=O)(=O)O)cc2c1 | inactive | – |
| Clc1ccc(C(c2ccccc2Cl)C(Cl)Cl)cc1 (stereo not given) | – | 182 µM (active) |
| C=Cc1ccncc1 | – | 21.8 µM (active) |

| Structure (SMILES) | outcome | AC50 |
| --- | --- | --- |
| COC(C)(C)CCO | inactive | – |
| CCOc1ccc(NC(=O)CC(C)=O)cc1 | inactive | – |
| CCCOC(=O)c1c(Cl)c(Cl)c(Cl)c(Cl)c1C(=O)OCCC | inactive | – |
| O=C1OC(=O)c2c(Br)c(Br)c(Br)c(Br)c21 | inactive | – |
| C[C@H]1C[C@@H](O)CC(C)(C)C1 | inactive | – |
| CC1(C)COCN1 | inactive | – |
| CN(C)CCOc1ccc(/C(=C(/CCCl)c2ccccc2)c2ccccc2)cc1 | inactive | – |
| COc1ccc(CCN2CCC(Nc3nc4ccccc4n3Cc3ccc(F)cc3)CC2)cc1 | inactive | – |
| C=C(CC(=O)O)C(=O)O | inactive | – |
| NC(=S)NNC(N)=S | inactive | – |
| C=CC(C)(O)CCC=C(C)C (stereo not given) | inactive | – |
| CCC(C)c1cc([N+](=O)[O-])cc([N+](=O)[O-])c1OC(=O)OC(C)C (stereo not given) | – | 25.3 µM (active) |
| O=C(CS)OCCOC(=O)CS | inactive | – |
| FC(F)(F)COCC(F)(F)F | inactive | – |
| CCCCCC(=O)CC | inactive | – |
| C=C1C[C@]23C[C@@]1(O)CC[C@H]2[C@@]12C=C[C@H](O)[C@@](C)(C(=O)O1)[C@H]2[C@@H]3C(=O)O | inactive | – |
| O=C(O)c1cccnc1C(=O)O | inactive | – |
| CSc1c(Cl)c(Cl)c(Cl)c(Cl)c1Cl | inactive | – |
| O=C1OC[C@H](Cc2cccc(O)c2)[C@H]1Cc1cccc(O)c1 | inactive | – |
| CCc1ncc(C)[nH]1 | inactive | – |
